Results filed as inconclusive are left out. Entries that show only a call come without a potency. The source made the active and inactive calls. Calls follow the shape of the dose curve; as a rule, active = well fitted cell-killing curve with a large enough effect; inconclusive = small, poorly fitted or top-dose-only effect, or effect the other way; inactive = flat fitted curve, though single readings scatter.
Potency is read from the fitted curve at half-maximal effect.

The assay relates to CAOV3. Description: Primary qHTS to identify gynecologic anti-cancer compounds using libraries of approved drugs and bioactive compounds (AID 1345084). Also: nearly all actives have a fitted effect of over 55% in size. The following applies: Gynecologic cancer cell panel viability, ATPlite luminescence, 48 h; series mostly up to 57.5 µM. A digest of the protocol:
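In this quantitative HTS, cell killing is estimated from loss of ATP-dependent luciferase light. Cells see five compound concentrations over a 48 h exposure.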
(In general: qHTS replaces the single test concentration by a dilution series.)
As for `O=C(O)P(=O)(O)O`, the Potency entry is “inactive”.

As to `O=S(c1cc(Cl)cc(Cl)c1O)c1cc(Cl)cc(Cl)c1O`, the Potency entry was “inactive”. As for `CN1CCN(CCC(=O)N2c3ccccc3Sc3ccc(C(F)(F)F)cc32)CC1`, the Potency is 22.4 µM (active). As to `CN1CCN(C2=Nc3ccccc3Sc3ccc(Cl)cc32)CC1`, the Potency entry is “inactive”. `C#C[C@]1(O)CC[C@H]2[C@@H]3CCc4cc(OC)ccc4[C@H]3CC[C@@]21C`: the Potency result was “inactive”. For `Cc1cn([C@H]2C[C@H](F)[C@@H](CO)O2)c(=O)[nH]c1=O`, the Potency entry is “inactive”.

`COc1cc([C@H]2Oc3cc([C@H]4Oc5cc(O)cc(O)c5C(=O)[C@@H]4O)ccc3O[C@@H]2CO)ccc1O`: the Potency entry was “inactive”. For the compound `Nc1nc(Cl)nc2c1ncn2[C@@H]1O[C@H](CO)[C@@H](O)[C@@H]1F`, the Potency is 1.12 µM (active). With `CC(=O)O[C@]1(C(C)=O)CC[C@H]2[C@@H]3C=C(Cl)C4=CC(=O)CC[C@]4(C)[C@H]3CC[C@@]21C`, the Potency result was “inactive”. `CCNC(=O)NCc1cccc(Cl)c1`: the Potency entry was “inactive”.

Values taken from PubChem BioAssay (NCATS).
